Common to all, as to design: scale not given: direction of the effect not stated beside the values
Experiment [1] deals with Protein translocase subunit SecA (Escherichia coli (strain K12)) (UniProt P10408). The experiment in a line: Assay to Identify E. coli SecA ATPase Inhibitors. Format: functional. The conditions noted are these: 30 µM.
For experiment [2], the target named is T1, Ubiquitin-activating enzyme e1, putative (Leishmania donovani (strain BPK282A1)) (UniProt E9BSI1).
T1 sequence (whole entry): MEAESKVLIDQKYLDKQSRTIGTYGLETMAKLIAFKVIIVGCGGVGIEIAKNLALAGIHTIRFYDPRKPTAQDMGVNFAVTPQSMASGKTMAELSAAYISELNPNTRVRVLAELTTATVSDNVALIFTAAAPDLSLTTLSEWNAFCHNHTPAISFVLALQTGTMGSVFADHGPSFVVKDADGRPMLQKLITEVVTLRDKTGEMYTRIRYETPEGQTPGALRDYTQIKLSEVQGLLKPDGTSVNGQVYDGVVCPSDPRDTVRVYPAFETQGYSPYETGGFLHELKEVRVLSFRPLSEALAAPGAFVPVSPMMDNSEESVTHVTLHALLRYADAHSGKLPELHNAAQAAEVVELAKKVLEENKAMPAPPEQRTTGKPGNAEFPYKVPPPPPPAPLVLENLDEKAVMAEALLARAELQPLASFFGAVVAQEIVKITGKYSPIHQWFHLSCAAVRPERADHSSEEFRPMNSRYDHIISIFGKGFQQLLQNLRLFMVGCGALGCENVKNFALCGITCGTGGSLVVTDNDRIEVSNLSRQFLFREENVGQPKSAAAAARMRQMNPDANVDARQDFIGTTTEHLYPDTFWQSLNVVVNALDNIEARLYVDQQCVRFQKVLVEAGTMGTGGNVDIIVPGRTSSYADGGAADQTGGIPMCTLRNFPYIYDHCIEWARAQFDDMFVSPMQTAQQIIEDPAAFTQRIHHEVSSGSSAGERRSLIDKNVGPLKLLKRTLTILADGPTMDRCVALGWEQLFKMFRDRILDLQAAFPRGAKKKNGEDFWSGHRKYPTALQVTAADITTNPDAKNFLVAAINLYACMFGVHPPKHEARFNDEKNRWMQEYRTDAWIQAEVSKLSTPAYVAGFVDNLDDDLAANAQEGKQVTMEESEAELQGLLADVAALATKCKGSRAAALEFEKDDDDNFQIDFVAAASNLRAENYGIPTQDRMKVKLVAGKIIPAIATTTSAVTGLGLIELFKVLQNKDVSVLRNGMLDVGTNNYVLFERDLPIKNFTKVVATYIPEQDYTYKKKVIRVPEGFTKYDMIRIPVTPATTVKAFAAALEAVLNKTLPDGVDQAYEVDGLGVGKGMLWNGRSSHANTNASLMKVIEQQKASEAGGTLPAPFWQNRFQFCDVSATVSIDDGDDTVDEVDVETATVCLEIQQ
The experiment in a line: Leishmania donovani Ubiquitin Activating Enzyme (LdE1). In kind it is functional. The settings on record: 30 µM.

The target in experiment [3] is AMP-activated protein kinase, AMPK (Homo sapiens) (UniProt P54646+O43741+P54619+Q9UGJ0+Q9Y478+Q13131+Q9UGI9). Description: AMP-dependent Kinase enzyme assay. An in vitro enzyme assay that detects ADP turnover that is directly proportional to AMPK activity. This uses naive AMPK that is activated during the assay with MK-8722. Format: functional. The settings on record: 30 µM.

The target of experiment [4] is Sialic acid-binding Ig-like lectin 9 (Homo sapiens) (UniProt Q9Y336). Description: Hs-Siglec9 ALPHAscreen SOP 20170721. The settings on record: 10 µM. A general note: Bead proximity is the source of the signal in Alpha formats.
Chain of Sialic acid-binding Ig-like lectin 9 (Homo sapiens) (Q9Y336 whole entry): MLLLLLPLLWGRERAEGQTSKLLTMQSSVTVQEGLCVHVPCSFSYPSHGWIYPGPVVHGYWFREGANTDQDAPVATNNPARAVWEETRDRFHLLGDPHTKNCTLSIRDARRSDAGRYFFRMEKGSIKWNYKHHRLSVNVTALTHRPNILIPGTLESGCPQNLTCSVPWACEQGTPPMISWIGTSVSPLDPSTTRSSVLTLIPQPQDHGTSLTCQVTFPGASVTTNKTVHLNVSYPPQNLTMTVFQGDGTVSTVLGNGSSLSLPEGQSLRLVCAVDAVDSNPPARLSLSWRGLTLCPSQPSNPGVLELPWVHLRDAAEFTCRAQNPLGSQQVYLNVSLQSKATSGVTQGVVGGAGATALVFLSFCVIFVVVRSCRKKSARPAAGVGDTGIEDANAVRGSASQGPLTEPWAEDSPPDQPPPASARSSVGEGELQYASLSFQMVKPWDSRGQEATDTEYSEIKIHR
A further experiment has as its system Trypanosoma cruzi. The experiment in a line: Trypanosoma cruzi phosphomannomutase and mannose-1-phosphate guanylyltransferase assay. In kind it is functional. The conditions noted are these: 10 µM.
In experiment [5] the target is T2, Arginase-2, mitochondrial (Homo sapiens) (UniProt P78540).
T2 sequence (whole entry): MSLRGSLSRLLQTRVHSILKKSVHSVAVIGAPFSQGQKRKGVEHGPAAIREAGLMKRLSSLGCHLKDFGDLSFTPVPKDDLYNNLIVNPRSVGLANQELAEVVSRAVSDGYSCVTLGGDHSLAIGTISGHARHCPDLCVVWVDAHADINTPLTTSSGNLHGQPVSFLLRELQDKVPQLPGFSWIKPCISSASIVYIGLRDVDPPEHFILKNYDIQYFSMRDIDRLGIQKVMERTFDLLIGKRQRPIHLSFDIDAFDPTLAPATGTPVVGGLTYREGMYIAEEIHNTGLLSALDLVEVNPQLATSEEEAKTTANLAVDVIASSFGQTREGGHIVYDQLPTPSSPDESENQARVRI
Description: in vitro enzyme assay to detect the production of urea directly proportional to the activity of Arginase II. Also: in the data most compounds retested in dose-response had high values. In kind it is functional. The settings on record: 33.3 µM.

For experiment [6], the target named is T3, Proteasome subunit beta (Trypanosoma cruzi) (UniProt O96673).
T3 sequence (whole entry): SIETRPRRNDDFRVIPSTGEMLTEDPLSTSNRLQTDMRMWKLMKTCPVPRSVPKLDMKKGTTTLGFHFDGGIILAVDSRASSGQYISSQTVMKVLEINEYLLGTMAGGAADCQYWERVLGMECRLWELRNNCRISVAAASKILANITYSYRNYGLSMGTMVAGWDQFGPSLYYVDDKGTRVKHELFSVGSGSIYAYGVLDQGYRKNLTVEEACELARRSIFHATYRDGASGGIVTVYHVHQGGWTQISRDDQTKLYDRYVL
The experiment in a line: Trypanosoma cruzi proteasome chymotrypsin-like activity (TcProtChymo) assay. Also: in the data most compounds retested in dose-response had high values. In kind it is functional. The settings on record: 9.37 µM.

The species named for a further experiment is Homo sapiens. The experiment in a line: To identify inhibition of the IFN signalling (Jak-Stat) pathway via expression of an eGFP reporter gene under the control of an IFN-stimulated response element (ISRE) containing MxA promoter. Format: functional. The conditions noted are these: 30 µM.
For experiment [7], the target named is T4, Tyrosyl-tRNA synthetase, putative (Trypanosoma cruzi (strain CL Brener)) (UniProt Q4DSP6).
T4 sequence (whole entry): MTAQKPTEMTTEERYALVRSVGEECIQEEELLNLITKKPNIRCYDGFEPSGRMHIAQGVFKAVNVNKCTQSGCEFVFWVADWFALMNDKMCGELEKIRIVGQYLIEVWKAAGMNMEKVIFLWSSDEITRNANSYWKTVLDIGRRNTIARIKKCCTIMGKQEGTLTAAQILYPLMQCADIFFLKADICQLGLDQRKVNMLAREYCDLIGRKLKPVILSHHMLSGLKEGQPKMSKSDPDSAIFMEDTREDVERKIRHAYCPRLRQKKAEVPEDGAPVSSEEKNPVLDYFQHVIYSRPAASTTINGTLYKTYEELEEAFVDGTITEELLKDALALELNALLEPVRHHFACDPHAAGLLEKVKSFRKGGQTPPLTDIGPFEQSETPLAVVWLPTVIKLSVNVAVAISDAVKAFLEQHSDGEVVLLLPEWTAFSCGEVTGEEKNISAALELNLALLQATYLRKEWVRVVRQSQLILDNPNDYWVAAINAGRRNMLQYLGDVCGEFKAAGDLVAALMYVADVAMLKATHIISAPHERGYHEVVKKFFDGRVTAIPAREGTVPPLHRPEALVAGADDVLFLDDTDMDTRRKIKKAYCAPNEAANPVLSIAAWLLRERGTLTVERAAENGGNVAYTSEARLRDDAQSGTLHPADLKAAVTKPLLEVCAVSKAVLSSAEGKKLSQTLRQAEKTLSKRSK
Description: Trypanosoma cruzi tyrosyl tRNA synthetase (TcYRS) _High Tyrosine SOP. Also: in the data most compounds retested in dose-response had high values. The conditions noted are these: 30 µM. Format: functional.

Experiment [8] addresses T4, Tyrosyl-tRNA synthetase, putative (Trypanosoma cruzi (strain CL Brener)). The experiment in a line: Trypanosoma cruzi tyrosyl tRNA synthetase (TcYRS) SOP. The conditions noted are these: 30 µM. Format: functional.
Experiment [9] has as its target Chromo domain-containing protein 1 (Saccharomyces cerevisiae (strain ATCC 204508 / S288c) (Baker's yeast)) (UniProt P32657). Description: ScCHD-1 Enzyme Inhibition Assay. Also: in the data most compounds retested in dose-response had high values. In kind it is functional. The conditions noted are these: 30 µM.

The structures appear in SMILES notation. For some of these results: Entries with a potency or affinity are not part of this list.

Chain of Chromo domain-containing protein 1 (Saccharomyces cerevisiae (strain ATCC 204508 / S288c) (Baker's yeast)) (P32657 whole entry, the tested form may be a part): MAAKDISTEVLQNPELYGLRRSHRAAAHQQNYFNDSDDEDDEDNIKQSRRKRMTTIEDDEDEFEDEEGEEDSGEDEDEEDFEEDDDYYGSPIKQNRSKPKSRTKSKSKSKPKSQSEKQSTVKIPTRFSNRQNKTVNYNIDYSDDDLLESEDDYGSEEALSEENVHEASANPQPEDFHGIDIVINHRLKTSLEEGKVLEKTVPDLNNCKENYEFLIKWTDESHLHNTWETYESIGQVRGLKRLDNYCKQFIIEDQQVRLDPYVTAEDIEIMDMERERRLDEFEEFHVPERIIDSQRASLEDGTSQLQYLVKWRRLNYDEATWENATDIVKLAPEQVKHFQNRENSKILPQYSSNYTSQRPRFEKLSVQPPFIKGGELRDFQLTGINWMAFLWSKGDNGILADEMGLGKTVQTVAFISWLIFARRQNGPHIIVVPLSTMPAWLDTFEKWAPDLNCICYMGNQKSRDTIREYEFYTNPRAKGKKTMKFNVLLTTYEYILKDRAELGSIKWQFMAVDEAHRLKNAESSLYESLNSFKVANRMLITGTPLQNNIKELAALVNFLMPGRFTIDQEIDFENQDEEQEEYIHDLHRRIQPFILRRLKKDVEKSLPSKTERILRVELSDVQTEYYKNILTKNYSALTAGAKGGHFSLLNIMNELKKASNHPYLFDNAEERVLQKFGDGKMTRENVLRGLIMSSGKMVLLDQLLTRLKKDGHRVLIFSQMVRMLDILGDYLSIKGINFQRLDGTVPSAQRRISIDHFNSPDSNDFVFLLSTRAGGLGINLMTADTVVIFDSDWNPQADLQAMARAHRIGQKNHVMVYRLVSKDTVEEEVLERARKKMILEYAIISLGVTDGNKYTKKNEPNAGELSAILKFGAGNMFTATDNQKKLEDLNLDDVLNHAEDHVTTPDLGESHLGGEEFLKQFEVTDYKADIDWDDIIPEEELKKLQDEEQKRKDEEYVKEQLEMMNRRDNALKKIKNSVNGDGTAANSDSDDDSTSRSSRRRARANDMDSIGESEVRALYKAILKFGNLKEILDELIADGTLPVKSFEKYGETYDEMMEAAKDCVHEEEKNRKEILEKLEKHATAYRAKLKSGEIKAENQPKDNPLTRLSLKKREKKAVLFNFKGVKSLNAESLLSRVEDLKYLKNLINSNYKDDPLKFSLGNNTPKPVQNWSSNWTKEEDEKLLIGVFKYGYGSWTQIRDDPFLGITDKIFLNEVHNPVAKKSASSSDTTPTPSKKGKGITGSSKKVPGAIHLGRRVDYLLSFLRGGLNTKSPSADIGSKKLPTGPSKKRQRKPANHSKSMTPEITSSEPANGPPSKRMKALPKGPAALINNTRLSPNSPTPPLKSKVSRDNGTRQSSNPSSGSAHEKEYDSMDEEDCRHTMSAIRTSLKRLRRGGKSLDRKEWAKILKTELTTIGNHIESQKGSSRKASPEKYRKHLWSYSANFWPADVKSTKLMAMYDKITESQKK
Chain of Protein translocase subunit SecA (Escherichia coli (strain K12)) (P10408 whole entry): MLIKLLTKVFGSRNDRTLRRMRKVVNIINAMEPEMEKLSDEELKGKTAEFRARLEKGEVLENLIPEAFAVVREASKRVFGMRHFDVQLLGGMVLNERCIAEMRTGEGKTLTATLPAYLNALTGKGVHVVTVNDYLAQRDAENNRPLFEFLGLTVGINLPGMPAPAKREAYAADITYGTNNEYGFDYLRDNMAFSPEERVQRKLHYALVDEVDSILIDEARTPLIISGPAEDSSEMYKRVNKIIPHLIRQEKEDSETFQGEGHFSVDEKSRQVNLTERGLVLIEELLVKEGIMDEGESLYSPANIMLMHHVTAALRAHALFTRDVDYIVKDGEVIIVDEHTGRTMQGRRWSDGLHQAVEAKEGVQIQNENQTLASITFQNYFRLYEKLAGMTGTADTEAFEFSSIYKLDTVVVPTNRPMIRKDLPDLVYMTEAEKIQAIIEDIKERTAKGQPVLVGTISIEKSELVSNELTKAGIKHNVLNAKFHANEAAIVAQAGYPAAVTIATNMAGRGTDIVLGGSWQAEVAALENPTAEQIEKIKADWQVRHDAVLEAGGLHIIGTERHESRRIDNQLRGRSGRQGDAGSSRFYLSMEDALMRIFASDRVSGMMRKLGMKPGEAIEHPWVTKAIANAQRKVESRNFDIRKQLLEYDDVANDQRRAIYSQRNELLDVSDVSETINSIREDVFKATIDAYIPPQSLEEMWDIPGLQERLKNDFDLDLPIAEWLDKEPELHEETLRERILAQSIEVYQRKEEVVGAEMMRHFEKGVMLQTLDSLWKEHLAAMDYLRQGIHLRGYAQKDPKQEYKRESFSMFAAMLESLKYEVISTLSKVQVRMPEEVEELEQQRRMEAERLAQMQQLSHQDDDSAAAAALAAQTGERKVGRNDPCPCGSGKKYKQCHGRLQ

In the case of `Cc1ccc2c(ccn2CCC(=O)N2CCC(C(N)=O)CC2)c1`, the Percent Effect in experiment [1] was -2.26%; in experiment [2], 6.67%; in [3], 6.01%; in experiment [4], 7.91%; with Trypanosoma cruzi it was -0.393%; in [5] it was -12.2%. In addition, the Percent Effect in [6] is 16.6%; in the experiment listed under Homo sapiens, -3.73%; in experiment [7], 5.29%; in experiment [8] it was 7.69%; in experiment [9], -3.32%.

For the molecule `O=C(NCN1CCc2ccccc2C1)c1cnccn1`, the Percent Effect in experiment [1] was -0.536%; in [2], 2.7%; in experiment [3], -2.81%; in [4] it was -3.19%; in the experiment on Trypanosoma cruzi, -7.33%; in experiment [5], 2.73%. For the same molecule, the Percent Effect in experiment [6] is 10.4%; in the experiment listed under Homo sapiens, 0.709%; in experiment [7], 1.07%; in experiment [8] it was 6.17%; in [9] it was -6.84%.

In the case of `COC[C@@]12CCO[C@@H]1CCN(C(=O)Cc1ccccc1F)C2`, the Percent Effect in experiment [1] was 0.597%; in [2], 19.2%; in experiment [3] it was -6.38%; in experiment [4], 8.82%; with Trypanosoma cruzi, -0.595%; in experiment [5] it was -3.19%. The Percent Effect in experiment [6] is 12.2%; in the experiment filed under Homo sapiens it was 5.78%; in [7] it was 8.33%; in experiment [8], 11.1%; in experiment [9], -3.06%.

Consider `Cc1nnc2n1CCN(CCOc1ccccc1)C2`, for which the Percent Effect in [1] was -2.71%; in experiment [2], -1.27%; in [3], 9.45%; in experiment [4], -0.787%; in the experiment on Trypanosoma cruzi it was -0.308%; in [5], 3.66%. For the same molecule, the Percent Effect in experiment [6] is 3.43%; in the experiment listed under Homo sapiens, 0.176%; in [7], 2.08%; in experiment [8], 0%; in experiment [9], -7.58%.

Regarding `CC(NC(=O)NCc1ccc(Cl)s1)c1ccccn1` (stereo not drawn), the Percent Effect is -1.22% in [1]; 11.4% in experiment [2]; 6.06% in experiment [3]; 1.35% in experiment [4]; -3.38% in the experiment with Trypanosoma cruzi; 2.37% in experiment [5]. Also, the Percent Effect is 5.49% in [6]; 12.4% in the experiment filed under Homo sapiens; 3.12% in experiment [7]; 15.2% in experiment [8]; -12.8% in experiment [9].

In the case of `O=C(CCN1CCOC(Cn2cccn2)C1)NC1CCCC1` (stereo not drawn), the Percent Effect was -6.8% in experiment [1]; 19% in experiment [2]; -3.66% in [3]; -3.31% in experiment [4]; 3.59% in the experiment with Trypanosoma cruzi; 0.215% in [5]. The Percent Effect in experiment [6] is 15.4%; in the experiment listed under Homo sapiens it was 4.11%; in experiment [7] it was 8.33%; in experiment [8] it was 5.06%; in experiment [9], -15.2%.

Regarding `Fc1cccc(-c2nc(CN3CCCCC3Cn3cncn3)co2)c1` (stereo not drawn), the Percent Effect was -2.29% in [1]; 7.59% in experiment [2]; 1.61% in [3]; 1.08% in experiment [4]; 7.65% with Trypanosoma cruzi; 1.52% in experiment [5]. Moreover, the Percent Effect in [6] was 1.72%; in the experiment filed under Homo sapiens, -27.5%; in [7], 3.45%; in [8] it was 13.9%; in experiment [9], -6.86%.

As for `Cc1nc(NC2CCCC2)cc(C2CCN2C(=O)c2ccccc2)n1` (stereo not drawn), the Percent Effect in experiment [1] was -6.88%; in [2], 4.05%; in experiment [3], 3.55%; in experiment [4], 0.412%; in the experiment with Trypanosoma cruzi it was 3.16%; in experiment [5], -1.62%. For the same molecule, the Percent Effect is 6.08% in [6]; -2.7% in the experiment filed under Homo sapiens; 1.07% in [7]; 3.9% in experiment [8]; -22.1% in experiment [9].
